Assay outcomes deposited in PubChem by National Center for Advancing Translational Sciences (NCATS).
PMP22 txn – Cell-based coincidence reporter assay to measure PMP22 gene transcription in S16 Pmp22-F2sN cells - Primary screen | S16 Pmp22-F2sN Schwann cells, FLuc/NLuc coincidence luminescence, 24 h | Potency, µM (titrated, usually from 57.5 µM), actives largely listed as inhibitors | actives 2% (n = 43,000) | AID 1508649, 2021; active = clear falling dose curves in both reporters; inconclusive = both reporters move, but less clearly or upward; inactive = either reporter flat; the % is the NLuc reporter signal
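Rat S16 Pmp22-F2sN cells, 500-1,000/well in phenol red-free DMEM + 10% FBS, compound-treated 24 h (37C, 5% CO2). Luminescence: FLuc read, Stop&Glo added, NLuc read.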
S16 F2sN tox – Cell viability qHTS assay in S16 Pmp22-F2sN cells; S16 Pmp22-F2sN Schwann cells viability, CellTiter-Glo, 24 h; actives 0.48% (n = 43,000); Potency, µM (highest dose often 57.5 µM), most hits filed as cytotoxic; AID 1508642, 2021; also: nearly all actives have a fitted effect of over 65% in size
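S16 Pmp22-F2sN Schwann cells (500-1,000/well) in phenol-red-free DMEM with 10% FBS received 23 nL compound by pin tool for 24 h at 37 °C. Viability was then read as CellTiter-Glo luminescence after 15 min at room temperature.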
p53null 39C tox – qHTS Screen for Compounds that Selectively Target Cancer Cells with p53 Mutations: Cytotoxicity of p53 Null Cells at the Nonpermissive Temperature; H1299 p53-null (neo) cells, 39C, ATPlite viability, 24 h; Potency, µM (series often up to 46.1 µM), hits mostly cytotoxic; actives 0.97% (n = 55,000); also: nearly all actives have a fitted effect of over 50% in size
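Concentration-response (up to 46 uM) was run for 24 h at the nonpermissive 39C on H1299-p53A138V or H1299-neo cells. ATP content was measured with ATPlite luminescence. AC50 values were Hill-modeled after normalizing between DMSO and 100 uM tamoxifen killing.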
p53null 32C kill – qHTS Screen for Compounds that Selectively Target Cancer Cells with p53 Mutations: Cytotoxicity of p53 Null Cells at the Permissive Temperature; H1299-neo p53 null cells, ATP luminescence, 24 h, 32C; Potency, µM (doses to about 46.1 µM), most hits filed as cytotoxic; actives 0.62% (n = 55,000); AID 903, 2007; also: nearly all actives have a fitted effect of over 55% in size
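Overnight 37C seeding (600 cells/well) of H1299-neo preceded a 24 hr, 32C exposure to compounds up to 46 uM. ATP levels, read by luminescence after 20 min at RT, indicated surviving cells.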
mTORC1 inh – Acumen qHTS Assay for Inhibitors of the mTORC1 Signaling Pathway in MEF (Tsc2-/-, p53-/-) Cells: Sytravon; Tsc2-/- p53-/- MEF, phospho-rpS6 immunofluorescence/PI, 24 h; Potency, µM (titrated, usually from 38.3 µM), actives largely listed as inhibitors; actives 0.78% (n = 44,000); also: nearly all actives have a fitted effect of over 50% in size
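Read-out: phospho-S6 Alexa-488 intensity over PI intensity per well, scored as % active cells using thresholds from rapamycin (7.5 nM) and DMSO controls. Tsc2-/-, p53-/- MEFs exposed to compound for 24 h; PI cell count recorded as viability.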
SKOV3 invasion – Primary qHTS assay for Inhibitors of ovarian cancer metastasis using an organotypic tumor microenvironment (TME) model. Potency, µM (doses to about 45.8 µM), most hits filed as inhibitors. AID 1963576, 2024. SKOV3ip1-GFP adhesion/invasion on 3D omental model, fluorescence. actives 0.1% (n = 46,000); also: nearly all actives have a fitted effect of over 65% in size
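A 3D layer of primary human omental fibroblasts, mesothelial cells, fibronectin and collagen I, grown 48 hr, received SKOV3ip1-GFP cells in serum-free medium plus compounds at 0.36-46 umol/L. After 2 hr RT and 16 hr 37 C, fixed adherent GFP cells were counted; normalized to DMSO and tomatine.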
NLuc sat counter – Biochemical NLuc saturation counterscreen for small molecule modulators of PMP22 gene expression - Nano-Glo assay; shares compounds with PMP22 txn; Secreted NLuc enzyme (filtered S16 cell medium), Nano-Glo luminescence; Potency, µM (highest dose often 57.5 µM), most hits filed as inhibitors; actives 4% (n = 690); AID 1508638, 2021
NLuc Km ctr – Biochemical coelenterazine-based NLuc counterscreen for small molecule modulators of PMP22 gene expression - Km assay. shares compounds with PMP22 txn. AID 1508639, 2021. actives 5% (n = 690). secreted NLuc enzyme, coelenterazine luminescence, Km conditions. Potency, µM (top dose mostly 57.5 µM), actives largely listed as inhibitors
FLuc counter – Biochemical FLuc counterscreen for small molecule modulators of PMP22 gene expression; shares compounds with PMP22 txn; purified P. pyralis FLuc, luminescence, 10 min; Potency, µM (top dose mostly 57.5 µM), most hits filed as inhibitors; 690 tested, under 10 active; AID 1508640, 2021
Target sequence (P08659 whole entry, looked up): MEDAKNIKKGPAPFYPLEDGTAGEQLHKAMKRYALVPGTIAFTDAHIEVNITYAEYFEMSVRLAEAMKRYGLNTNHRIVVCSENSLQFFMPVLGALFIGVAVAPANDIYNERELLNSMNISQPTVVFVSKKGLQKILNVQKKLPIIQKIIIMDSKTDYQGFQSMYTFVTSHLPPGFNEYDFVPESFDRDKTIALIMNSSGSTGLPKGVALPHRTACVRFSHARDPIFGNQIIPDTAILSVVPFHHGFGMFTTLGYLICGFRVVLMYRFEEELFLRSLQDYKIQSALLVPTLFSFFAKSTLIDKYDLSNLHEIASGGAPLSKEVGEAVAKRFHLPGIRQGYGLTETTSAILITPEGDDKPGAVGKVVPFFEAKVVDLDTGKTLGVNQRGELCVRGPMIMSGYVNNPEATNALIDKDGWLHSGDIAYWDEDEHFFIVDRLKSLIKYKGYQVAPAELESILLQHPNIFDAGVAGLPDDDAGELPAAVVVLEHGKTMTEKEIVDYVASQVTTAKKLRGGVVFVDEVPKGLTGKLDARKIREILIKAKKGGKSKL
S16 viab conf – Cell viability qHTS assay in S16 Pmp22-F2sN cells - Confirmatory screen. S16 Schwann cells viability, CellTiter-Glo ATP luminescence, 24 h. shares compounds with PMP22 txn. actives 7% (n = 690). Potency, µM (top dose mostly 57.5 µM), actives largely listed as cytotoxic. AID 1508641, 2021
PMP22 txn conf – Cell-based coincidence reporter assay to measure PMP22 gene transcription in S16 Pmp22-F2sN cells - Confirmatory screen | shares compounds with PMP22 txn | S16 Schwann cells Pmp22-F2sN, dual luciferase, 24 h | Potency, µM (titrated, usually from 57.5 µM), actives largely listed as inhibitors | actives 22% (n = 690); active = clear falling dose curves in both reporters; inconclusive = both reporters move, but less clearly or upward; inactive = either reporter flat; the % is the FLuc reporter signal
PMP22 prot conf – Cell-based HiBiT reporter assay to measure PMP22 protein expression in S16 Pmp22-HiBiT cells - Confirmatory screen; 95 tested, under 10 active; Potency, µM (highest dose often 27.9 µM), actives largely listed as inhibitors; S16 Schwann cells Pmp22-HiBiT, luminescence, 48 h; shares compounds with PMP22 txn
Target sequence (P25094 whole entry, looked up): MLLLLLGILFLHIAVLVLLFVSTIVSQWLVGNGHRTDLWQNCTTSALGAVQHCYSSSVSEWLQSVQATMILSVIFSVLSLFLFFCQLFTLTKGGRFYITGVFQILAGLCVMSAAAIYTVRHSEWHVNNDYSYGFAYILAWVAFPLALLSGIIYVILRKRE
Each line names hits and unclear results; the compound was inactive in the other large screens (follow-up assays come after a bar, where shown). Only some compounds are listed: those with a hit (about 3.1% of all), similar ones and a draw of the others. Unless noted, calls follow the shape of the dose curve; as a rule, active = well fitted curve in the direction sought with a large enough effect; inconclusive = small, poorly fitted or top-dose-only effect, or another doubt; inactive = no such curve, though single readings can be large; an effect the other way counts as inactive or inconclusive.

COc1ccc(-c2c(-c3ccc(O)cc3O)n[nH]c2C)cc1	none (no result: PMP22 txn, S16 F2sN tox, p53null 39C tox, p53null 32C kill, mTORC1 inh)
COc1ccc(Cn2ccc3ccc(C(=O)NO)cc32)cc1	none (no result: PMP22 txn, S16 F2sN tox, p53null 39C tox, p53null 32C kill, mTORC1 inh)
COc1ccc(NC(=O)Cn2c(=O)n(CCC(=O)NCc3ccccc3OC)c(=O)c3ccccc32)cc1Cl	PMP22 txn 15µM | NLuc sat counter inactive | NLuc Km ctr inactive | FLuc counter inactive | S16 viab conf inactive | PMP22 txn conf 13µM | PMP22 prot conf inconclusive
CC(=O)O[C@]1(C(C)=O)CC[C@H]2[C@@H]3C=C(C)C4=CC(=O)CC[C@]4(C)[C@@H]3CC[C@@]21C	none (no result: PMP22 txn, S16 F2sN tox, p53null 39C tox, p53null 32C kill, mTORC1 inh)
CC(=O)c1cccc(Nc2nc(-c3ccccc3Cl)nc3ccccc23)c1	PMP22 txn 10.6µM, p53null 39C tox inconclusive | NLuc sat counter 5.44µM | NLuc Km ctr 0.863µM | FLuc counter inactive | S16 viab conf inactive | PMP22 txn conf inactive
COCCNc1oc(-c2ccc(COc3ccc(OC)cc3)o2)nc1C#N	PMP22 txn inconclusive | NLuc sat counter inconclusive | NLuc Km ctr inactive | FLuc counter inactive | S16 viab conf inconclusive | PMP22 txn conf inactive
COc1ccc(C(=O)Nc2cc(C(F)(F)F)ccc2N2CCN(c3ccccc3)CC2)cc1OC	p53null 32C kill inconclusive
COc1ccc(C(=O)Nc2ccc3nc(SCC(=O)N4CCc5ccccc54)sc3c2)cc1	none
O=C(CCS(=O)(=O)c1nc(-c2cccs2)cc(C(F)(F)F)n1)Nc1ccc(F)c(Cl)c1	PMP22 txn 15µM, S16 F2sN tox inconclusive, p53null 39C tox inconclusive, SKOV3 invasion inconclusive | NLuc sat counter inactive | NLuc Km ctr inconclusive | FLuc counter inactive | S16 viab conf inconclusive | PMP22 txn conf 13µM | PMP22 prot conf inconclusive
COc1ccc(Cl)cc1NC(=O)CCCS(=O)(=O)c1nc(-c2ccc(OC)c(OC)c2)cc(C(F)(F)F)n1	PMP22 txn 5µM, S16 F2sN tox inconclusive, p53null 39C tox inconclusive, p53null 32C kill inconclusive, mTORC1 inh 13µM, SKOV3 invasion inconclusive | NLuc sat counter inactive | NLuc Km ctr inactive | FLuc counter inactive | S16 viab conf inconclusive | PMP22 txn conf 9.3µM | PMP22 prot conf inactive
CN1CCc2c(sc(NC(=O)CSc3ccccc3)c2-c2nc3ccccc3s2)C1	PMP22 txn inconclusive, p53null 39C tox inconclusive, mTORC1 inh inconclusive
CCOC(=O)c1cc2c(=O)n3ccccc3nc2n(CC(C)C)c1=NC(=O)C(C)(C)Oc1ccc(Cl)cc1	PMP22 txn inconclusive
COc1ccccc1CNC(=O)CCCCn1c(=O)c2ccccc2n(Cc2ccccc2C)c1=O	PMP22 txn 14µM | NLuc sat counter inactive | NLuc Km ctr inconclusive | FLuc counter inactive | S16 viab conf inactive | PMP22 txn conf inconclusive
COC(=O)c1c(SCC(=O)Nc2cc(F)ccc2F)[nH]c2ccc(C)cc2c1=O	S16 F2sN tox inconclusive, p53null 39C tox inconclusive, p53null 32C kill inconclusive
Cn1c(=O)oc2cc(S(=O)(=O)N3CCCC(C(=O)N4CCN(c5cccc(Cl)c5)CC4)C3)ccc21 (stereo unspecified)	PMP22 txn 13µM | NLuc sat counter inactive | NLuc Km ctr inactive | FLuc counter inactive | S16 viab conf inactive | PMP22 txn conf 17µM | PMP22 prot conf inconclusive
O=C(NCCSc1c(-c2ccc(Cl)cc2)[nH]c2ccccc12)c1ccc(S(=O)(=O)N2CCOCC2)cc1	S16 F2sN tox inconclusive
Cc1cccc(-c2nnn3c2nc(NCc2ccc4c(c2)OCO4)c2ccccc23)c1	PMP22 txn 16.8µM, p53null 39C tox inconclusive | NLuc sat counter inactive | NLuc Km ctr inactive | FLuc counter inactive | S16 viab conf inactive | PMP22 txn conf 15.3µM
Cc1c(NC(=O)c2ccc(C(C)(C)C)cc2)cccc1-c1cn(C)c(=O)c(Nc2ccc(C(=O)N3CCOCC3)cc2)n1	none (no result: PMP22 txn, S16 F2sN tox, p53null 39C tox, p53null 32C kill, mTORC1 inh)
O=c1oc2ccccc2cc1-c1cn2cc(Cc3ccc(Br)cc3)sc2n1	PMP22 txn inconclusive, p53null 39C tox inconclusive | NLuc sat counter inactive | NLuc Km ctr inactive | FLuc counter inactive | S16 viab conf inactive | PMP22 txn conf inconclusive
CCCCCNC(=O)N1CCC(CN(Cc2ccc(Cl)cc2)Cc2ccc([N+](=O)[O-])s2)C1 (stereo unspecified)	none (no result: PMP22 txn, S16 F2sN tox, p53null 39C tox, p53null 32C kill, mTORC1 inh)
CC1=C(C(=O)Nc2ccccc2)C(c2ccc(F)cc2)n2nc(SCc3cc(C)ccc3C)nc2N1 (stereo unspecified)	none
CCN(CC)CCOc1ccc(C(=C(Cl)c2ccccc2)c2ccccc2)cc1	none (no result: PMP22 txn, S16 F2sN tox, p53null 39C tox, p53null 32C kill, mTORC1 inh)
COc1cccc(N2CCN(C(=O)C3CCN(S(=O)(=O)c4ccc5c(c4)oc(=O)n5C)CC3)CC2)c1	none
